Compound activity deposited in PubChem by National Center for Advancing Translational Sciences (NCATS).
Sampled rows, rich in hits. Any-hit rate of the full collection: about 3.6%.
Nrf2 inh: blocks Nrf2 signaling; A549 ARE-Fluc reporter, luciferase luminescence, 18-24 h; Potency, µM (top dose mostly 46 µM), hits mostly inhibitors; 360,000 tested, 2.1% active; AID 504444; further: nearly all actives have a fitted effect of over 60% in size
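A549 ARE_Fluc cells, 5000/well, 5% FBS OPTI-MEM; compounds in dose-response, 18-24 h at 37 °C/5% CO2; CellTiter-Fluor viability read (Ex 405/Em 525), then BugLite luciferase luminescence = Nrf2 activity.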
HepG2 viability: HepG2 cytotoxicity, counter-screen for TGF-b inhibitors | HepG2 CAGA-GFP viability, ATP luminescence, 18 h | Potency, µM (titrated, usually from 46.1 µM), actives largely listed as cytotoxic | 410,000 tested, 0.76% active
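CellTiter-Glo luminescence gave cytotoxicity after 18 hours at 37 degrees C. The cells were HepG2 CAGA-GFP in 1% FBS DMEM, stimulated with 500 pg/mL TGF-beta after compound addition. %Activity was normalised to no-cell wells (complete cell-killing) and DMSO (no toxicity), and curves were fitted and classified.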
Nrf2 activator: Nrf2 pathway activation; AREc32 ARE-luciferase reporter (MCF7-derived line), luminescence, 24 h; Potency, µM (series often up to 46.1 µM), actives largely listed as activators; 410,000 tested, 0.31% active; AID 624171; further: nearly all actives have a fitted effect of over 65% in size
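Nrf2 activation is followed as ARE-luciferase induction in the AREc32 line after one day of compound treatment; luminescence is read with Steady-Glo.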
A549 viability: kills or reduces viability of A549 cells in Nrf2 counter-screen | A549 ARE-Fluc cells, CellTiter-Fluor viability, 18-24 h | Potency, µM (highest dose often 46 µM), usual class: inhibitors | 390,000 tested, 0.16% active | AID 504648
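Cytotoxicity counterscreen: CellTiter-Fluor fluorescence was measured in A549 ARE_Fluc cells after 18-24 h of compound exposure in a concentration series. The subsequent BugLite luminescent read reports ARE-luciferase activity.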
TGFb inhibitor: inhibitors of TGF-b signaling; HepG2 CAGA-GFP TGF-b/SMAD3 reporter, GFP fluorescence, 18 h; TGF-beta stimulated, 500 pg/mL final; Potency, µM (top dose mostly 46.1 µM), hits mostly inhibitors; 410,000 tested, 1.2% active; further: nearly all actives have a fitted effect of over 65% in size
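HEPG2 CAGA-GFP reporter cells (1000/well, DMEM with 1% FBS) received compounds, then recombinant TGF-beta at 500 pg/mL final for 18 hours at 37 degrees C. Per-cell GFP summed per well was normalised to unstimulated and stimulated DMSO controls before curve fitting.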
Each line names hits and unclear results; the compound was inactive in the other large screens; ! = not active in a repeat. The call rests on the fitted dose curve; in most records, active means well fitted curve in the direction sought with a large enough effect; inconclusive means small, poorly fitted or top-dose-only effect, or another doubt; inactive means no such curve, though single readings can be large; an effect the other way counts as inactive or inconclusive.

CC(=O)c1cccc(-c2ccnc3c2CC(C(=O)Nc2ccc(Cl)c(C(F)(F)F)c2)O3)c1 (stereo unspecified)	TGFb inhibitor 13µM (no result: Nrf2 inh, A549 viability)
CCc1ccc2[nH]c3nc(SCC(=O)NNC(=O)c4ccc(C(C)(C)C)cc4)nnc3c2c1	Nrf2 inh inconclusive, A549 viability 12µM
CCOC(=O)c1cc(C)n(CC2CCC(C(=O)Nc3ccccc3OC)CC2)c1C (stereo unspecified)	Nrf2 inh inconclusive, TGFb inhibitor 11µM
O=S(=O)(Cc1ccc(Cl)cc1)C1CCCCC1O (stereo unspecified)	none
O=C(CSc1nc2ccccc2n1S(=O)(=O)c1cccc([N+](=O)[O-])c1)NCCc1ccccc1	Nrf2 inh 18µM, A549 viability inconclusive
CN=C1S/C(=C\c2cc(C)n(-c3ccccc3F)c2C)C(=O)N1C	Nrf2 inh inconclusive, TGFb inhibitor inconclusive
Cc1nc(NC(C)c2ccccc2)c2oc3ccccc3c2n1 (stereo unspecified)	Nrf2 inh 13µM
Cc1nc(Nc2ccc(C(=O)O)cc2)nc(Nc2ccc(C(=O)O)cc2)c1[N+](=O)[O-]	Nrf2 inh inconclusive
CSc1c(CC(=O)NCCCO)n(Cc2ccccc2)c2ccccc12	Nrf2 inh inconclusive
O=C(Nc1ccc(Cl)cc1)C1CCN(S(=O)(=O)c2ccc(Br)s2)CC1	Nrf2 inh 23.1µM, TGFb inhibitor 12.6µM
CCOc1ccc(NC(=O)N(Cc2ccc(CC)cc2)Cc2cn[nH]c2-c2ccc(OC)cc2)cc1	TGFb inhibitor 8.9µM
CCOC(=O)/C(=C\c1ccc(OC(F)F)cc1)C1=Nn2c(nnc2-c2ccc(Cl)cc2)SC1	Nrf2 inh inconclusive, HepG2 viability 2.5µM, Nrf2 activator inconclusive, A549 viability inconclusive, TGFb inhibitor 4µM
O=C(Cc1cccs1)Nc1nc2c(s1)CCCC2	Nrf2 inh inconclusive
Cc1cc(C)c2c(c1)-c1c(ssc1=S)C(C)(C)N2C(=O)CSc1nncn1C	Nrf2 inh inconclusive, A549 viability inconclusive, TGFb inhibitor 6.3µM
O=C1C=CC(n2cc(F)c(=O)[nH]c2=O)O1 (stereo unspecified)	Nrf2 activator 25µM (no result: Nrf2 inh, A549 viability)
CCN(CC)CCNC(=O)c1ccc(NC(=O)CC(NC(=O)c2ccccc2Cl)c2ccccc2)cc1 (stereo unspecified)	none
Cn1nc(C(F)(F)F)c2cc(C(=O)Nc3ccc(F)c(Cl)c3)sc21	Nrf2 inh 13µM
COc1cnc(-c2ccccn2)nc1NC(C)C	Nrf2 inh 14.6µM, A549 viability inconclusive
Cc1ccc(Nc2ccc3cc(S(=O)(=O)N4CCC(C)CC4)ccc3n2)c(Cl)c1	none
CNC(=O)/C(C#N)=C/c1c(N(Cc2ccccc2)Cc2ccccc2)nc2c(C)cccn2c1=O	Nrf2 inh 26µM, A549 viability inconclusive, TGFb inhibitor 13µM
CC1CN(S(=O)(=O)c2ccc(C(=O)Nc3nc(-c4cc5ccccc5o4)cs3)cc2)CC(C)O1 (stereo unspecified)	Nrf2 inh 3.7µM, A549 viability 7.3µM
COC(=O)CNC(c1ccccc1)c1cc(Br)ccc1NC(=O)CNC(=O)OCc1ccccc1 (stereo unspecified)	TGFb inhibitor inconclusive
CCN(c1ccc(NC(=O)COC(=O)c2ccc(S(=O)(=O)N3CCCC3)cc2)cc1)C(C)C	none
CCC/C=C/c1ccc(CN2C(CC(C)C)C(=O)N(Cc3cn(CCC4OCCCO4)nn3)CCS2(=O)=O)cc1 (stereo unspecified)	HepG2 viability 16µM, TGFb inhibitor 13µM (no result: Nrf2 inh, A549 viability)
Cc1cc(C)c(NC(=O)Cn2c(=O)n(Cc3ccc4c(c3)OCO4)c(=O)c3ccccc32)c(C)c1	none
CCCCC(c1nnnn1Cc1ccco1)N1CCN(C(=O)c2ccco2)CC1 (stereo unspecified)	none
Cc1ccc(C(=O)N/N=C\c2c(C)nn(-c3ccccc3)c2Cl)cn1	none
CCOC(=O)C(C)N1C(=O)S/C(=C/c2ccc3c(c2)n(C)c(=O)n3C)C1=O (stereo unspecified)	Nrf2 inh 21µM, Nrf2 activator inconclusive
COc1ccccc1NC(=O)c1c(NC(=O)c2cccs2)sc2c1CCC(C(C)(C)C)C2 (stereo unspecified)	none
Cc1ccc(Cl)cc1N1CCN(Cc2nnc(-c3ccc4c(c3)OCO4)o2)CC1	Nrf2 inh 20.6µM
CC(C)(CNC(=O)c1ccc(S(=O)(=O)Nc2ccc(Cl)cc2)cc1)N1CCOCC1	Nrf2 inh inconclusive
Cc1ccc(CCNC(=O)c2cc3c(s2)-c2ccccc2OC3)cc1	Nrf2 inh 18µM, A549 viability inconclusive
CC(C)Oc1ccc(C(=O)Nc2nnc(SCC(=O)N3CCOCC3)s2)cc1	Nrf2 inh 5.17µM
O=S(=O)(c1ccc(-c2csc(=Nc3ccc(F)cc3)n2CCCCCCO)cc1)N1CCCC1	Nrf2 inh 23µM, A549 viability inconclusive, TGFb inhibitor inconclusive
S=C(NCCCc1cnc[nH]1)NCCCN(Cc1ccc(Cl)cc1)c1ncc(Br)cn1	Nrf2 inh inconclusive, A549 viability inconclusive, TGFb inhibitor 18µM (no result: Nrf2 activator)
CCOC(=O)C1=C(O)c2ccccc2C(=O)/C1=C\c1ccc(C)cc1	Nrf2 inh inconclusive, HepG2 viability 11µM, A549 viability inconclusive, TGFb inhibitor inconclusive
CCN(CC)c1ccc(NC(=O)c2cc(OC)cc(OC)c2)c(C)c1	TGFb inhibitor inconclusive
Cc1cc(C)n(CCc2nc3c4ccccc4nc(N4CCN(c5ccc(F)cc5)CC4)n3n2)n1	none
CCOc1ccc(N2C(=O)/C(=C/c3ccco3)N(C)C2=S)cc1	none
CCOC(=O)c1ccccc1NC(=O)c1sc2ccccc2c1Cl	Nrf2 inh inconclusive
CCOC(=O)C1=C(c2ccccc2)N=c2sc(=Cc3cc(OC)c(OC)c(OC)c3)c(=O)n2C1c1cccs1 (stereo unspecified)	none (no result: Nrf2 inh, A549 viability)
OC(c1ccc(OCc2ccccc2)cc1)c1nnc(-c2ccccc2)o1 (stereo unspecified)	Nrf2 inh 16µM
Cc1cc2c(cc1C)N(C(=O)CCl)CC(=O)N2	Nrf2 activator inconclusive, TGFb inhibitor inconclusive (no result: Nrf2 inh, A549 viability)
CC(C)N(Cc1ccccc1)C(=O)c1nc(-c2ccc(Cl)cc2)n2c1CCCCC2	Nrf2 inh 21µM, TGFb inhibitor inconclusive
O=C(NCC1CCCN1S(=O)(=O)c1cccs1)c1ccccc1 (stereo unspecified)	Nrf2 inh inconclusive
CC(=O)Nc1cccc(-c2ccnc3c2CC(C(=O)Nc2ccc(F)c(Cl)c2)O3)c1 (stereo unspecified)	TGFb inhibitor inconclusive (no result: Nrf2 inh, A549 viability)
CCOC(=O)C1=C(c2ccccc2)N=c2s/c(=C\c3ccc(O)cc3)c(=O)n2C1c1cccs1 (stereo unspecified)	Nrf2 inh 16µM, A549 viability inconclusive, TGFb inhibitor inconclusive
N#C/C(=C(/O)CN1CCN(c2ccccc2F)CC1)c1nc(-c2ccc(Cl)cc2)cs1	TGFb inhibitor 7.9µM
COc1ccc(-c2cc(C(=O)N3CCN(C(=O)c4ccccc4F)CC3)[nH]n2)cc1	Nrf2 inh inconclusive
COc1ccc(C(=O)Nc2ccccc2C(=O)NC(C)C)cc1OC	none
CNS(=O)(=O)c1ccc(CNC[C@H]2O[C@@H](n3cnc4c(=O)[nH]c(N)nc43)[C@H](O)[C@@H]2O)cc1	none (no result: Nrf2 inh, A549 viability)
CCN1CCN(CCCN(Cc2ccco2)C(=S)Nc2ccc(Cl)c(C)c2)CC1	HepG2 viability 11.2µM
